PubChem BioAssay AID1347074 (Center for Chemical Genomics, University of Michigan, 2019)
The whole screen tested about 47,000 compounds, of which about 2,800 (6%) were called active. The sample holds actives, similar compounds and a random draw of the others, so the mix is not that of the screen. Unmarked numbers belong to inactive results. Cut-off read from the data, not from the text of the source: active = z-score above about 3 (passing the limit was not always enough); inactive = the rest.

What follows are molecules tested against Endoribonuclease Dicer (Homo sapiens) (UniProt Q9UPY3) (assay: inhibitors of Dicer pre-microRNA processing, primary screen, biochemical, cat-ELCCA, chemiluminescence (AID 1347074;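 note: plate controls were vehicle for no effect and no enzyme for full effect; higher signal means more uncleaved substrate so more Dicer inhibition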)). Details: cat-ELCCA pre-miR-21 Dicer processing, at 25 µM, hits give high values.
Chain of Endoribonuclease Dicer (Homo sapiens) (Q9UPY3 whole entry, looked up): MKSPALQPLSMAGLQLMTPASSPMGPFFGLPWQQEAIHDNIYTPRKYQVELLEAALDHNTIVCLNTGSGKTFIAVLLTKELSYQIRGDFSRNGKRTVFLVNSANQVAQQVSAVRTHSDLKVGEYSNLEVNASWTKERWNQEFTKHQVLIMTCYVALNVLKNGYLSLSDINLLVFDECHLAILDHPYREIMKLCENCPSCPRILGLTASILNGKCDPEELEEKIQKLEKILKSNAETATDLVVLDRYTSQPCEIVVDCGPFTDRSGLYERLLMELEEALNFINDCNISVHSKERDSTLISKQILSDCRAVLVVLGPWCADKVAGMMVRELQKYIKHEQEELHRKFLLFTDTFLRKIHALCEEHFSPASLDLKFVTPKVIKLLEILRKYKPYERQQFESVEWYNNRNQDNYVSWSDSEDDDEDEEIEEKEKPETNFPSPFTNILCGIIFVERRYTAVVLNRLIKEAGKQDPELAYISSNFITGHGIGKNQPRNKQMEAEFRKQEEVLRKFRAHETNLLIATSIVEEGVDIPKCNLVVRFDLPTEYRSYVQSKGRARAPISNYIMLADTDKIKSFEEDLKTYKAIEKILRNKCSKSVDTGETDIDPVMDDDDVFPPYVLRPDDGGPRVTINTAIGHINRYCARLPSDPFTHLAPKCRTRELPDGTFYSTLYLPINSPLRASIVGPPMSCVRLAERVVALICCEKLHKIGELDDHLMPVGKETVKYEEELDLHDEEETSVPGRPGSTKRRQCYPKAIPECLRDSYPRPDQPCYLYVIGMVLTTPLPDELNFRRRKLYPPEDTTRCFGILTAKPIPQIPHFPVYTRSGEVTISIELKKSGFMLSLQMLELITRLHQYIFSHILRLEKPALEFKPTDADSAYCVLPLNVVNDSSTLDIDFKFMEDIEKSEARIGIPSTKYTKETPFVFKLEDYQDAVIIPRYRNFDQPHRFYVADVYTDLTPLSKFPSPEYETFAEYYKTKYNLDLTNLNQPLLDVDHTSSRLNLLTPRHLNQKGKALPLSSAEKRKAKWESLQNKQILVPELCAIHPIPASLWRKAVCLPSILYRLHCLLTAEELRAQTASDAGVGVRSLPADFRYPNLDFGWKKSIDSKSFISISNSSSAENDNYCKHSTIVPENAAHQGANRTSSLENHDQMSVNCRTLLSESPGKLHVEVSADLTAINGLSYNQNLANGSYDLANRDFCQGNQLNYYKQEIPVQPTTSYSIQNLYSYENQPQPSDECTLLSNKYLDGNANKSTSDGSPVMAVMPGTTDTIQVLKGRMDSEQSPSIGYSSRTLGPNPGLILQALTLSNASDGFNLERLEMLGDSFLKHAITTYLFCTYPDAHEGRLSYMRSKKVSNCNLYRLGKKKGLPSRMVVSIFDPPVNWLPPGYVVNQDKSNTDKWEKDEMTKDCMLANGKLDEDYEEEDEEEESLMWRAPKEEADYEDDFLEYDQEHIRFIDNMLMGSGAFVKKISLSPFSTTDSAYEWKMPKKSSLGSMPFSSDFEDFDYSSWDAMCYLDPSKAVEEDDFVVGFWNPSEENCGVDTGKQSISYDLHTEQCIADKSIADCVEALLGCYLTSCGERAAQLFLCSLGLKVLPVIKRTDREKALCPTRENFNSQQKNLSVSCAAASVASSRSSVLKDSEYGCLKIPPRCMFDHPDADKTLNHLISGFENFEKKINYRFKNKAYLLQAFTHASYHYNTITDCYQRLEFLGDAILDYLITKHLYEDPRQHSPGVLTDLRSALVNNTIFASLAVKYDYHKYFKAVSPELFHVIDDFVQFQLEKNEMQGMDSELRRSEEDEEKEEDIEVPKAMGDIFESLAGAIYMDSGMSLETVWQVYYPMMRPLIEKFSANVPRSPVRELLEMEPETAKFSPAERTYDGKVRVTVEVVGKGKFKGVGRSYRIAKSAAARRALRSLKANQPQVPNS

Compound | z-score
CC1(C)N=C(N)N=C(N)N1c1ccccc1C(F)(F)F | 1.59
COc1ccc(NC(=O)NCc2c(-c3ccccc3)noc2C)cc1OC1CCCC1 | -0.22
O=c1ccn(C2CCCO2)c(=O)n1Cc1ccccc1F (stereo not drawn) | 0.96
Cc1ccc(/C(O)=C2\C(=O)C(=O)N(CCCN3CCOCC3)C2c2ccc(C)cc2)cc1 (stereo not drawn) | 0.47
CC(C(=O)N1CCCC1)N1c2cccc3cccc(c23)S1(=O)=O (stereo not drawn) | -0.76
c1ccc(-c2oc3ncn4nc(-c5ccccn5)nc4c3c2-c2ccccc2)cc1 | -0.36
Oc1c(Cl)cc(Cl)c(Cl)c1Cc1c(O)c(Cl)cc(Cl)c1Cl | 13.8 (active)
Cc1ccc(N2CC(=O)N(/N=C/c3ccc4c(c3)OCO4)CC2=O)cc1 | 3.3 (active)
Cc1ccc(C)c(-c2nc(C)sc2CC(=O)O)c1 | 0.81
CCOC(=O)c1cnn2c1nc(Oc1cc(C(F)(F)F)cc(C(F)(F)F)c1)c1ccccc12 | -0.15
COc1ccc(-n2cnc3cc(NCc4ccco4)ccc32)cc1 | 6.39 (active)
S=c1nn[nH]n1-c1ccc(Cl)cc1Cl | -0.38
Nc1ccc(/C=C/c2nc3ccccc3[nH]2)cc1 | 4.8 (active)
CCN(CC)c1ccc(C2Nc3ccccc3-c3cc(C)nn32)c(O)c1 (stereo not drawn) | 0.47
Cc1cn(C(=O)Nc2ccccc2)nc1-c1cccs1 | 1.17
COc1ccc(C2=Nc3ccccc3SC(c3ccc(OC)c(O)c3)C2)c(O)c1 (stereo not drawn) | -0.56
COc1cccc(OC)c1C(=O)NC(=O)Nc1c(C)cc(Br)cc1C | -0.89
COc1ccccc1-c1coc2cc(OC(=O)c3ccccc3Cl)ccc2c1=O | 0.93
Oc1c(C(Nc2ccccn2)c2ccncc2)ccc2cccnc12 (stereo not drawn) | 1.37
CC1(C)S[C@@H]2[C@H](NC(=O)COc3ccccc3)C(=O)N2C1C(=O)O (stereo partly drawn) (tested in a mixture with another compound) | -0.17
Cc1ccc(-n2nnnc2-c2ccc(Cl)c(Cl)c2)c(C)c1 | -1.31
O=C(O)C1Nc2ccc(Cl)cc2C2C=CCC12 (stereo not drawn) | 15.4 (active)
CSc1sc(C(=O)NNC(=S)Nc2ccccc2Cl)c2c1C(O)CCC2 (stereo not drawn) | 6.52 (active)
CC12c3ccccc3C(c3ccccc31)C1C(=O)N(c3ccc(C(=O)O)cc3)C(=O)C12 (stereo not drawn) | 0.79
O=C1c2cccnc2C(=O)N1c1ccc(-c2nc3ccccc3o2)cc1 | 2.88
COc1ccc(-c2n[nH]c(=S)n2-c2ccc(Cl)cc2C)cc1 | -1.05
CCc1ccc(C(=O)/C=C/Sc2nc3ccccc3o2)cc1 | 1.33
Cc1ccccc1CN1C=C(C(N)=O)C(C(F)(F)F)CC1 (stereo not drawn) | -0.6
